# From PubChem BioAssay (EPA / NIEHS)
# “And” between values parts separate entries of the source, which are not always exact repeats. Identical values can stand only once. Records with an inconclusive call do not appear. Some structures have more than one record in an assay (separate samples or runs), and their calls can disagree. The source made the active and inactive calls. Rule for the calls, unless noted: active = hit-call score of the fitted dose curve at least 0.9, where 1 is the maximum; inactive = score below 0.9.
# Experiments:
# [1] = biological target: Myc proto-oncogene protein (Homo sapiens) (UniProt P01106); experiment: ATG_Myc_CIS: Attagene CIS-FACTORIAL HepG2 Assay for human Myelocytomatosis (Myc) Proto-Oncogene Transcription Factor (AID 2282990); settings: HepG2, Attagene cis-reporter transcription factor activity; actives raise or lower the signal
# Myc proto-oncogene protein (Homo sapiens), sequence (P01106 whole entry, looked up): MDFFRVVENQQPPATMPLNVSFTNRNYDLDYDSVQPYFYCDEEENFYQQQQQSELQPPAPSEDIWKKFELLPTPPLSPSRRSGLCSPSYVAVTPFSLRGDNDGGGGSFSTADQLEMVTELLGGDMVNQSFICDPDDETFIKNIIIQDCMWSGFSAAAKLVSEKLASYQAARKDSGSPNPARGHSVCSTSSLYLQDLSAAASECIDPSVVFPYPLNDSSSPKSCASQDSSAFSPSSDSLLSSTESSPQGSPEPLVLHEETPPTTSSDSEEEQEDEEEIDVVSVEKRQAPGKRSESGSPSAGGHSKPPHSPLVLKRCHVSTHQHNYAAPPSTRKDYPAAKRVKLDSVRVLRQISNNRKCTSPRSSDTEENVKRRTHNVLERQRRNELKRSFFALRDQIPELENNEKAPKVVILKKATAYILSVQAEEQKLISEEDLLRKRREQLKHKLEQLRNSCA
# In short: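 HepG2, transient MRTU transfection (cis promoters, endogenous TFs); 24 h dosing; TriZol RNA → oligo(dT) RT → PCR → 6-FAM primer extension → HpaI cut → CE. Bidirectional fit vs DMSO.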
# [2] = ATG_NF_kB_CIS: Attagene CIS-FACTORIAL HepG2 Assay for human Nuclear Factor Kappa B (NF-kB) (AID 2282991); settings: HepG2 Attagene cis-factorial NF-kB reporter mRNA; actives raise or lower the signal
# In short: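 Fluorescence of labelled RT-PCR products separated by capillary electrophoresis gives reporter mRNA levels from transfected HepG2 cells exposed 24 h; values are fitted in both directions relative to DMSO.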
# [3] = ATG_NRF2_ARE_CIS: Attagene CIS-FACTORIAL HepG2 Assay for human Nuclear Factor Erythroid 2 Related Factor 2 (NFR2) response to Antioxidant Response Elements (ARE) (AID 2282992); settings: HepG2 Attagene ARE/NRF2 reporter, transcription factor activity; actives raise or lower the signal
# In short: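 Endogenous transcription factor activity in human liver HepG2 cells is tracked via a cis-element-driven reporter within a multiplexed set. mRNA induction is read by RT-PCR and capillary electrophoresis after 24 h, with DMSO as baseline.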
# [4] = biological target: Cellular tumor antigen p53 (Homo sapiens) (UniProt P04637); experiment: ATG_p53_CIS: Attagene CIS-FACTORIAL HepG2 Assay for human p53 Transcription Factor (AID 2282994); settings: HepG2 p53 cis-element reporter, Attagene mRNA; actives raise or lower the signal
# Cellular tumor antigen p53 (Homo sapiens), sequence (P04637 whole entry, looked up, the tested form may be a part): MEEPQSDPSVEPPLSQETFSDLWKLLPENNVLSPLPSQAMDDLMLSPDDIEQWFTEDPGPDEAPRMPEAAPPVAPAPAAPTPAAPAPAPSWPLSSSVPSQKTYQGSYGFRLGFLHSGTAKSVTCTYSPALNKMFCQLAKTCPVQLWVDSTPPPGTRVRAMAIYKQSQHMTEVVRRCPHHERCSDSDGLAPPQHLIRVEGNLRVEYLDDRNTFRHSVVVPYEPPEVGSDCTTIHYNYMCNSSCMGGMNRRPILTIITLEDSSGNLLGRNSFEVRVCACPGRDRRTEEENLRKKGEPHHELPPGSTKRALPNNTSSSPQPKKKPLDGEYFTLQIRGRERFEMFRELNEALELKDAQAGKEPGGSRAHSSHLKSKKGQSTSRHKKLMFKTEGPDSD
# In short: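 Steps: transfect HepG2 with multiplexed cis reporter constructs; dose chemicals 24 h; extract RNA, reverse-transcribe, PCR-amplify reporter sequences; FAM-label, HpaI-digest, resolve fragments by CE. Activity fitted both directions relative to DMSO.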
# [5] = BSK_3C_TissueFactor: BioMAP Diversity Plus: 3C Assay for Tissue Factor Biomarker Activity (AID 2282997); settings: BioMAP 3C HUVEC, tissue factor biomarker readout; actives raise or lower the signal
# In short: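 HUVEC, 3C system, 24 h post-dose; Tissue Factor by ELISA; bidirectional fit vs DMSO baseline.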
# [6] = BSK_3C_uPAR: BioMAP Diversity Plus: 3C Assay for Urokinase-type plasminogen activator receptor (uPAR) Biomarker Activity (AID 2282998); settings: BioMAP 3C HUVEC, uPAR biomarker ELISA; actives raise or lower the signal
# In short: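 HUVEC primary cells; 24 h post-dose; uPAR by ELISA; gain or loss of signal fitted bidirectionally vs DMSO baseline.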
# [7] = BSK_3C_VCAM1: BioMAP Diversity Plus: 3C Assay for Vascular cell adhesion molecule 1 (VCAM1) Biomarker Activity (AID 2282999); settings: BioMAP 3C HUVEC, VCAM1 ELISA, cytokine-stimulated; actives raise or lower the signal
# In short: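 Activity fitted in both directions relative to DMSO, with ELISA measurement of the surface marker on primary HUVEC (3C) at 24 h post-treatment; parallel SRB staining (0.1% SRB, TCA-fixed, 560 nm) flagged overt cytotoxicity.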
# [8] = BSK_4H_Eotaxin3: BioMAP Diversity Plus: 4H Assay for Eotaxin 3 Biomarker Activity (AID 2283000); settings: primary human endothelial cells (HUVEC); actives raise or lower the signal;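 for outcome: CCL26 protein level quantified by ELISA in parallel with SRB cytotoxicity check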
# In short: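 Readout is Eotaxin-3 (CCL26) level by ELISA in primary human umbilical vein endothelial cells harvested 24 h after chemical exposure; activity fitted in both directions against DMSO control.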
# [9] = biological target: human Peroxisome Proliferator-activated Receptor alpha (PPARa), PPARA (gene 5465) (UniProt Q07869); experiment: ATG_PPARa_TRANS: Attagene TRANS-FACTORIAL HepG2 Assay for human Peroxisome Proliferator-activated Receptor alpha (PPARa) (AID 2283001; active = hit-call score of the fitted dose curve at least 0.9, where 1 is the maximum)
# human Peroxisome Proliferator-activated Receptor alpha (PPARa), PPARA (gene 5465), sequence (Q07869 whole entry, looked up, the tested form may be a part): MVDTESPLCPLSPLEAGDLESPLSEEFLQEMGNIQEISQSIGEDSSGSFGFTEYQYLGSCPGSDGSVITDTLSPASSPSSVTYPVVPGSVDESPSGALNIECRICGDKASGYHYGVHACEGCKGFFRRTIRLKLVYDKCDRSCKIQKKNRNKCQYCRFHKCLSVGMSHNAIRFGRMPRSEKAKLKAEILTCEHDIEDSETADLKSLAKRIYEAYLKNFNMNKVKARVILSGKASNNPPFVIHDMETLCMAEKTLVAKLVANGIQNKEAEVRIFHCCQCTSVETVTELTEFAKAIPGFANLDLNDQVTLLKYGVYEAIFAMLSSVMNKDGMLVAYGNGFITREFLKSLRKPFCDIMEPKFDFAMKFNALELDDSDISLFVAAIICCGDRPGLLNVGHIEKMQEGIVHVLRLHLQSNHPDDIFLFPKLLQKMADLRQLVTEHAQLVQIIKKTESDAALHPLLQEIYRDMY
# In short: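 Transfected HepG2 cells treated with test chemical for 24 h. RNA isolated, reverse-transcribed with oligo(dT), PCR-amplified, FAM-labelled and HpaI-digested. Fragments sized by capillary electrophoresis; gain-of-signal fit relative to DMSO.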
# [10] = biological target: human Peroxisome Proliferator-activated Receptor delta (PPARd), PPARD (gene 5467) (UniProt Q03181); experiment: ATG_PPARd_TRANS: Attagene TRANS-FACTORIAL HepG2 Assay for human Peroxisome Proliferator-activated Receptor delta (PPARd) (AID 2283002; active = hit-call score of the fitted dose curve at least 0.9, where 1 is the maximum)
# human Peroxisome Proliferator-activated Receptor delta (PPARd), PPARD (gene 5467), sequence (Q03181 whole entry, looked up, the tested form may be a part): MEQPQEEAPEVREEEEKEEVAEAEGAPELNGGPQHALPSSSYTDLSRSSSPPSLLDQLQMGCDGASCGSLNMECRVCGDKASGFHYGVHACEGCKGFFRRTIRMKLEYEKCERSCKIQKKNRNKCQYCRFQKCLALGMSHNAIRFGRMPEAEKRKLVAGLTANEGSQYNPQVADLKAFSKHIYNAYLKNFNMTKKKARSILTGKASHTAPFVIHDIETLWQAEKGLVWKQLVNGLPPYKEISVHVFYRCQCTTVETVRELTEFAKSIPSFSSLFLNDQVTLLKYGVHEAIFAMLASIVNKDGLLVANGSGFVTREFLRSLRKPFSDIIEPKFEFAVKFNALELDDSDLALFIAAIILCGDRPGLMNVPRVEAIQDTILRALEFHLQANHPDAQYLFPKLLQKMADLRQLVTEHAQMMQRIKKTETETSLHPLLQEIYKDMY
# In short: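 Transient HepG2 transfection (multiple GAL4-UAS RTUs, chimeric receptor-Gal4); 24 h dosing; total RNA → oligo(dT) RT → PCR → 6-FAM primer extension → HpaI cut → CE. Positive direction vs DMSO.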
# [11] = read-out: Intercellular Adhesion Molecule 1 (ICAM1), ICAM1 (gene 3383); experiment: BSK_3C_ICAM1: BioMAP Diversity Plus: 3C Assay for Intercellular Adhesion Molecule 1 (ICAM1) Biomarker Activity (AID 2283003); settings: primary human endothelial cells (HUVEC); actives raise or lower the signal
# In short: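 ELISA read-out of ICAM-1; HUVEC (primary human), 3C system, 24 h post-dosing; bidirectional fit vs DMSO baseline.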
# [12] = biological target: human Retinoic Acid Receptor beta (RARb), RARB (gene 5915) (UniProt P10826); experiment: ATG_RARb_TRANS: Attagene TRANS-FACTORIAL HepG2 Assay for human Retinoic Acid Receptor beta (AID 2283004; active = hit-call score of the fitted dose curve at least 0.9, where 1 is the maximum)
# human Retinoic Acid Receptor beta (RARb), RARB (gene 5915), sequence (P10826 whole entry, looked up, the tested form may be a part): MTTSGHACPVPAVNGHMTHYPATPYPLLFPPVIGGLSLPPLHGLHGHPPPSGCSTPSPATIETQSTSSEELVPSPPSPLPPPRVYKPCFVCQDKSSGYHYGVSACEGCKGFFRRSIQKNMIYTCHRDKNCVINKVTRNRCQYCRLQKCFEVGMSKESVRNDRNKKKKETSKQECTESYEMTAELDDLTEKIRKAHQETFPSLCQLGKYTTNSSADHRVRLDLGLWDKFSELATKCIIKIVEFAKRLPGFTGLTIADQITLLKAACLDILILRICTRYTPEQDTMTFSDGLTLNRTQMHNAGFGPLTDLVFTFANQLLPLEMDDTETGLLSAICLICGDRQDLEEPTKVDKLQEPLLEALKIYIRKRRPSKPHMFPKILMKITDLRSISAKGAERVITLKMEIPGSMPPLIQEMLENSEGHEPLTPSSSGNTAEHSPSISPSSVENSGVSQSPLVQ
# In short: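 Readout is reporter mRNA induction: RNA reverse-transcribed, PCR-amplified, FAM-labelled, HpaI-cut and resolved by capillary electrophoresis. Transiently transfected HepG2 cells carrying exogenous NR–Gal4 chimeras were dosed for 24 h; activity fitted upward relative to DMSO.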
# [13] = BSK_3C_Proliferation: Cell Proliferation Assessment in the BioMAP Diversity Plus: 3C Assay (AID 2283006); settings: primary human endothelial cells (HUVEC);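 for AC50: potency may reflect either rise or fall in cell number versus DMSO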
# In short: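 HUVEC, sub-confluent; 48 h chemical exposure; 10% TCA fix, 0.1% SRB stain, A560 total protein. Gain or loss of signal fitted both directions vs DMSO control.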
# [14] = biological target: Peroxisome proliferator-activated receptor gamma (Homo sapiens) (UniProt P37231); experiment: ATG_PPARg_TRANS: Attagene TRANS-FACTORIAL HepG2 Assay for human Peroxisome Proliferator-activated Receptor-gamma (PPARg) (AID 2283007; active = hit-call score of the fitted dose curve at least 0.9, where 1 is the maximum)
# Peroxisome proliferator-activated receptor gamma (Homo sapiens), sequence (P37231 whole entry, looked up): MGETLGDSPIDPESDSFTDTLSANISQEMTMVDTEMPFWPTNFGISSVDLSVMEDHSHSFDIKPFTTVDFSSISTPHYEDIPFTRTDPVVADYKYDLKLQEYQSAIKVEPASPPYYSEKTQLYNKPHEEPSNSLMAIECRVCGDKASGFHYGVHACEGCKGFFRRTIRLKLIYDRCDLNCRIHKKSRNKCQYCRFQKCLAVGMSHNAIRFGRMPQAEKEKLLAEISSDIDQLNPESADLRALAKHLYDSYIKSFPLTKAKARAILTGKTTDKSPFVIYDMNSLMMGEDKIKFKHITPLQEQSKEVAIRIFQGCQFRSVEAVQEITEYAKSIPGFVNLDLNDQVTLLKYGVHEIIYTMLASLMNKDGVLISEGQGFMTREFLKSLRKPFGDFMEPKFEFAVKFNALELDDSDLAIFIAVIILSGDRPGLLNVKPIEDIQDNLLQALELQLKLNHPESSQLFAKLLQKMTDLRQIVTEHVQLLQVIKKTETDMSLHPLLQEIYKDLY
# In short: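 Twenty-four hours after chemical dosing of transiently transfected HepG2 cells, isolated RNA was converted to cDNA, reporter sequences amplified and 6-FAM-labelled, then HpaI-digested and analysed by capillary electrophoresis. Signal increase against DMSO was fitted.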
# [15] = biological target: Nuclear receptor subfamily 1 group I member 2 (Homo sapiens) (UniProt O75469); experiment: ATG_PXR_TRANS: Attagene TRANS-FACTORIAL HepG2 Assay for human Pregnane X Receptor (PXR) (AID 2283008; active = hit-call score of the fitted dose curve at least 0.9, where 1 is the maximum)
# Nuclear receptor subfamily 1 group I member 2 (Homo sapiens), sequence (O75469 whole entry, looked up, the tested form may be a part): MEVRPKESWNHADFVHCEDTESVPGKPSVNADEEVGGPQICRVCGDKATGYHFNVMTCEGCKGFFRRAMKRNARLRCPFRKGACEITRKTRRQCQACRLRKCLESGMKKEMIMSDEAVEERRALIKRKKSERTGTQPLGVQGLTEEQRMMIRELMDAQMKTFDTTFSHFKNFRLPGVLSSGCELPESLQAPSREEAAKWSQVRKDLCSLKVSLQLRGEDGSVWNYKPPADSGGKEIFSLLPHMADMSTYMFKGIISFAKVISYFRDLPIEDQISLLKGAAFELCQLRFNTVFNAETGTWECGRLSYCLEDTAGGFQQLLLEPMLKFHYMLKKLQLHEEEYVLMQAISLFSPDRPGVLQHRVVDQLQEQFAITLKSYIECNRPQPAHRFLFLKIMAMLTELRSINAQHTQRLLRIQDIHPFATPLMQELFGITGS
# In short: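 HepG2 transfected (FuGene 6) with GAL4-UAS reporter units + PXR-Gal4 chimera; dosed 24 h. Total RNA → oligo(dT) RT → PCR → 6-FAM primer extension → HpaI cut → CE. Gain-of-signal vs DMSO.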
# [16] = biological target: human RAR-related Orphan Receptor gamma (RORg), RORC (gene 6097) (UniProt P51449); experiment: ATG_RORg_TRANS: Attagene TRANS-FACTORIAL HepG2 Assay for human RAR-related Orphan Receptor gamma (RORg) (AID 2283011; active = hit-call score of the fitted dose curve at least 0.9, where 1 is the maximum)
# human RAR-related Orphan Receptor gamma (RORg), RORC (gene 6097), sequence (P51449 whole entry, looked up, the tested form may be a part): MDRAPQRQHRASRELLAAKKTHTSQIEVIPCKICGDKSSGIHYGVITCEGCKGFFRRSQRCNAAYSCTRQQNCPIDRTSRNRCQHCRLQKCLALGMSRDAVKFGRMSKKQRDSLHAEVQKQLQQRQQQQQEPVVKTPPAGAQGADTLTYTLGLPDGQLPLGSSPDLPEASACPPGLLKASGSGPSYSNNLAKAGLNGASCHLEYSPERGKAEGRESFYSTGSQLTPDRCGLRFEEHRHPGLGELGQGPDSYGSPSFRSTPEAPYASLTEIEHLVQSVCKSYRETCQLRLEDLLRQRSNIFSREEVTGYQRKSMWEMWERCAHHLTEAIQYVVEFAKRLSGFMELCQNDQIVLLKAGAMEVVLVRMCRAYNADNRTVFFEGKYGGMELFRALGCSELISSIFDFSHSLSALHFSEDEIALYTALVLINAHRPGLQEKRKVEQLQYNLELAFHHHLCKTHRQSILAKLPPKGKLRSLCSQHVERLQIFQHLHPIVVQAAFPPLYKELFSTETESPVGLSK
# In short: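 Transient MRTU transfection of HepG2 (TRANS format, exogenous NR-Gal4 chimera). 24 h dosing. Total RNA → oligo(dT) RT → PCR → 6-FAM labelling → HpaI cut → CE. Gain vs DMSO.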
# [17] = biological target: human Retinoic Acid Receptor gamma (RARg), RARG (gene 5916) (UniProt P13631); experiment: ATG_RARg_TRANS: Attagene TRANS-FACTORIAL HepG2 Assay for human Retinoic Acid Receptor gamma (RARg) (AID 2283009; active = hit-call score of the fitted dose curve at least 0.9, where 1 is the maximum)
# human Retinoic Acid Receptor gamma (RARg), RARG (gene 5916), sequence (P13631 whole entry, looked up, the tested form may be a part): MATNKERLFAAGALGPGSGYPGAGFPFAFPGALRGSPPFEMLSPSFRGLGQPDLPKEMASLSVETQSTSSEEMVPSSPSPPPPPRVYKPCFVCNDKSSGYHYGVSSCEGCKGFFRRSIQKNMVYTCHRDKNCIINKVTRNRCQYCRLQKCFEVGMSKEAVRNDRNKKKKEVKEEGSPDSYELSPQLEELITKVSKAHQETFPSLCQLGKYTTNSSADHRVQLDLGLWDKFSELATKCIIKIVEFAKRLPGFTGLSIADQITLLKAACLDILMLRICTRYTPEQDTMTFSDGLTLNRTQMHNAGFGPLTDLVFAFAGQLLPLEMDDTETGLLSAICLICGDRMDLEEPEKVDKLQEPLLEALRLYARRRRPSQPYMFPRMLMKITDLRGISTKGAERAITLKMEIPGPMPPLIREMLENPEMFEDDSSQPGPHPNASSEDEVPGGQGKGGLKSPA
# In short: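 Readout: reporter transcript levels via RT-PCR, 6-FAM primer-extension labelling, HpaI digestion and capillary electrophoresis. Cells: HepG2 carrying transfected RARg-GAL4 chimera plus UAS reporter set. Dosing 24 h; DMSO negative control.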
# [18] = ATG_Oct_MLP_CIS: Attagene CIS-FACTORIAL HepG2 Assay for human Octamer-Binding Transcription Factor (Oct) (AID 2282993); settings: HepG2 Attagene cis-factorial Oct reporter, mRNA; actives raise or lower the signal
# In short: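 Read-out: reporter mRNA via RT-PCR plus capillary electrophoresis of 6-FAM-labelled fragments. Transiently transfected HepG2, 24 h exposure, endogenous TF activity on cis elements. Gain or loss of signal fitted relative to DMSO.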
# [19] = biological target: human RAR-related Orphan Receptor beta (RORb), RORB (gene 6096) (UniProt Q92753); experiment: ATG_RORb_TRANS: Attagene TRANS-FACTORIAL HepG2 Assay for human RAR-related Orphan Receptor beta (RORb) (AID 2283010; active = hit-call score of the fitted dose curve at least 0.9, where 1 is the maximum)
# human RAR-related Orphan Receptor beta (RORb), RORB (gene 6096), sequence (Q92753 whole entry, looked up, the tested form may be a part): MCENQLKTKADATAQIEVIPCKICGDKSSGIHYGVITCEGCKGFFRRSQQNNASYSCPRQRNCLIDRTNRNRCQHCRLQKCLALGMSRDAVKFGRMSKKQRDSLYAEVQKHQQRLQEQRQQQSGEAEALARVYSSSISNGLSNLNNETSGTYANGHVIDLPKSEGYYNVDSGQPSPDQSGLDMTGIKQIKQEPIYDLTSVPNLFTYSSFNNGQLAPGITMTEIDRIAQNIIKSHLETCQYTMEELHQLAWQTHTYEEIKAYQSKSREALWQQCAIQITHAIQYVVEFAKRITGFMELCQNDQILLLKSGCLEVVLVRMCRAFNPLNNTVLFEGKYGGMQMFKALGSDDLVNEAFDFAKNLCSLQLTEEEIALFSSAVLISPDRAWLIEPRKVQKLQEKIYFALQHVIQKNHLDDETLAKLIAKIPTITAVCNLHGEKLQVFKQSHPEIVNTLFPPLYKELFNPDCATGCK
# In short: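 HepG2, transient MRTU transfection (GAL4-UAS reporters, exogenous NR-Gal4 chimeras); 24 h compound exposure; total RNA → RT-PCR → 6-FAM primer extension → HpaI digest → CE fluorescence. Positive direction vs DMSO baseline.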
# [20] = biological target: Retinoic acid receptor alpha (Homo sapiens) (UniProt P10276); experiment: ATG_RARa_TRANS: Attagene TRANS-FACTORIAL HepG2 Assay for human Retinoic Acid Receptor alpha (RARa) (AID 2283005; active = hit-call score of the fitted dose curve at least 0.9, where 1 is the maximum)
# In short: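 Reporter transcripts, measured by RT-PCR with fluorescent labeling and capillary electrophoresis after 24 h dosing, reflect activity of an exogenous human RARa–GAL4 fusion in transiently transfected HepG2. Fitted for increase relative to DMSO.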
smiles,measurement,setting,value
CCC(C)OC(=O)N1CCCCC1CCO (centres undefined),outcome,[1],inactive
same,outcome,[2],inactive
same,AC50,[3],44.4 µM (active)
same,outcome,[3],inactive
same,outcome,[4],inactive
same,outcome,[5],inactive
same,outcome,[6],inactive
same,outcome,[7],inactive
same,outcome,[8],inactive
same,outcome,[9],inactive
same,outcome,[10],inactive
same,outcome,[11],inactive
same,outcome,[12],inactive
same,outcome,[13],inactive
same,outcome,[14],inactive
same,AC50,[15],9.99 µM (active)
same,outcome,[15],inactive
same,outcome,[16],inactive
COC(=O)c1ccccc1S(=O)(=O)NC(=O)Nc1nc(OC(F)F)cc(OC(F)F)n1,outcome,[1],inactive
same,outcome,[2],inactive
same,outcome,[3],inactive
same,outcome,[4],inactive
same,outcome,[5],inactive
same,outcome,[6],inactive
same,outcome,[7],inactive
same,outcome,[8],inactive
same,outcome,[10],inactive
same,outcome,[11],inactive
same,outcome,[13],inactive
same,outcome,[14],inactive
same,outcome,[17],inactive
O=C(c1ccc(O)cc1O)c1ccc(O)cc1O,outcome,[1],inactive
same,outcome,[2],inactive
same,outcome,[3],inactive
same,outcome,[18],inactive
same,outcome,[4],inactive
same,AC50,[5],29.2 µM (active)
same,outcome,[6],inactive
same,outcome,[7],inactive
same,outcome,[8],inactive
same,outcome,[9],inactive
same,outcome,[10],inactive
same,outcome,[11],inactive
same,outcome,[12],inactive
same,outcome,[13],inactive
same,AC50,[14],49.1 µM (active) [middle of 4 runs]
same,outcome,[15],inactive
same,outcome,[17],inactive
same,outcome,[19],inactive
same,outcome,[16],inactive
C[C@]12C[C@H](O)[C@H]3[C@@H](CCC4=CC(=O)CC[C@@]43C)[C@@H]1CC[C@@H]2C(=O)CO,outcome,[1],inactive
same,outcome,[2],inactive
same,outcome,[3],inactive
same,outcome,[18],inactive
same,outcome,[4],inactive
same,outcome,[5],inactive
same,outcome,[6],inactive
same,outcome,[7],inactive
same,outcome,[8],inactive
same,outcome,[9],inactive
same,outcome,[10],inactive
same,outcome,[11],inactive
same,outcome,[12],inactive
same,AC50,[13],29 µM (active)
same,outcome,[14],inactive
same,AC50,[15],27.7 µM (active) and 11.4 µM (active)
same,outcome,[15],inactive
same,outcome,[16],inactive
S=C([S-])NCCNC(=S)[S-].[Mn+2],outcome,[1],inactive
same,outcome,[3],inactive
same,outcome,[18],inactive
same,outcome,[5],inactive
same,outcome,[6],inactive
same,outcome,[7],inactive
same,AC50,[8],26.8 µM (active)
same,outcome,[9],inactive
same,outcome,[11],inactive
same,outcome,[14],inactive
same,outcome,[19],inactive
N[C@@H](Cc1cc(I)c(Oc2ccc(O)c(I)c2)c(I)c1)C(=O)O,outcome,[1],inactive
same,outcome,[18],inactive
same,AC50,[4],25.2 µM (active)
same,outcome,[4],inactive
same,outcome,[5],inactive
same,outcome,[6],inactive
same,outcome,[7],inactive
same,AC50,[8],16 µM (active)
same,outcome,[9],inactive
same,outcome,[10],inactive
same,outcome,[11],inactive
same,outcome,[13],inactive
same,AC50,[14],49.8 µM (active) and 34.9 µM (active) and 4.02 µM (active)
same,outcome,[14],inactive
same,AC50,[15],30.5 µM (active) and 26.8 µM (active) and 6.08 µM (active)
same,outcome,[15],inactive
same,outcome,[16],inactive
CCCCOCCOCCOCc1cc2c(cc1CCC)OCO2,outcome,[1],inactive
same,outcome,[2],inactive
same,AC50,[3],7.81 µM (active)
same,outcome,[5],inactive
same,outcome,[6],inactive
same,outcome,[7],inactive
same,outcome,[8],inactive
same,outcome,[9],inactive
same,outcome,[10],inactive
same,outcome,[11],inactive
same,outcome,[12],inactive
same,outcome,[20],inactive
same,AC50,[13],24 µM (active)
same,AC50,[14],16.9 µM (active)
same,AC50,[15],13.3 µM (active)
same,outcome,[17],inactive
same,outcome,[16],inactive
